From PubChem BioAssay

Legend:
[1] = tested on: Human papillomavirus type 1a protein E7 (residues 44-93); experiment: HPV1a E7 fragment binders on microarrays, primary screen, biochemical, small-molecule microarray, residues 44-93, 635 nm fluorescence (AID 1108); details: small-molecule microarray binding, fluorescence 635 nm; higher = more signal;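 note: E7 fragment applied at 1 µg/mL in TBST for 1 h at 4 C; score combines spot fluorescence with its signal to noise ratio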
[2] = modulators of HCV replicon luciferase signal, primary screen, HCV replication inhibitor project, Huh7 cells, luciferase reporter (AID 1109); details: 48 h, higher = more signal;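 note: huh7 hepatoma cells harbouring a luciferase neomycin HCV replicon reporter; luciferase luminescence as measure of HCV replicon replication; test concentration not given here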
[3] = target: Left-right determination factor 2 (Homo sapiens) (UniProt O00292); experiment: LEFTY2 binders on small-molecule microarrays, primary screen, biochemical, small-molecule microarray, 635 nm fluorescence scan (AID 1110); details: LEFTY2 binding, higher = more signal
Sequence of Left-right determination factor 2 (Homo sapiens) (O00292 whole entry, looked up): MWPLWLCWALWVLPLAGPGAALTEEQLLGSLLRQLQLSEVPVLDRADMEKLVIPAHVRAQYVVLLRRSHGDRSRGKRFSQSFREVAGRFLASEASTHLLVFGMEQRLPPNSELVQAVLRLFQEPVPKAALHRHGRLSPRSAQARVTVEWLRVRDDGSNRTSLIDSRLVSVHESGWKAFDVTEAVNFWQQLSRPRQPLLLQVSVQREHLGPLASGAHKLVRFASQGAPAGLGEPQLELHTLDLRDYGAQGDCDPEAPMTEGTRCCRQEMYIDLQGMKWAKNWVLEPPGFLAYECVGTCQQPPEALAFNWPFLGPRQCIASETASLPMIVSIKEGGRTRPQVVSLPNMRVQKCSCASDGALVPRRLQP

[4] = target: Calmodulin-1 (Homo sapiens) (UniProt P0DP23); experiment: CALM1 binders on microarrays, EGTA buffer, profiling panel, biochemical, small-molecule microarray, Cy5-labelled CALM1 (AID 1111); details: Cy5-CALM1 binding fluorescence, higher = more signal;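 note: labelled calmodulin applied in Tris saline Tween buffer holding calcium plus EGTA and DTT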
[5] = target: Calmodulin-1 (Homo sapiens) (UniProt P0DP23); experiment: calcium-bound CALM1 binders on microarrays, profiling panel, artefact control for SMM control-protein annotation, biochemical, small-molecule microarray, Cy5-labelled CALM1, plus calcium (AID 1112); details: Cy5-CALM1 binding fluorescence, higher = more signal;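 note: score merges spot fluorescence with signal to noise from triplicate slides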
[6] = small-molecule microarray binders of probe aWnt5a, primary screen, biochemical, biotinylated probe, 635/667 nm fluorescence (AID 1113); details: higher = more signal;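 note: score merges 667 nm fluorescence intensity with signal-to-noise per printed feature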
[7] = small-molecule microarray binders of probe aShh, primary screen, biochemical, biotinylated probe, 635/667 nm fluorescence (AID 1114); details: higher = more signal;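 note: probe is biotin-labelled aShh protein from a stem cell growth factor screen; measures binding of labelled protein to compounds printed on the slide; score merges feature fluorescence at 667 nm with signal-to-noise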
[8] = small-molecule microarray binders of probe aNog, primary screen, biochemical, biotinylated probe, 635/667 nm fluorescence (AID 1115); details: higher = more signal;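 note: probe is biotinylated aNog protein used at 0.15 µg/mL for 1 h at 4 C; z-score combines 667 nm fluorescence of each spot with its signal to noise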
[9] = target: Torsin-1A-interacting protein 1 (Homo sapiens) (UniProt Q5JTV8); experiment: LAP1 binders from COS7 cell lysate, primary screen, small-molecule microarray, 635/667 nm fluorescence (AID 1116); details: COS7-hLAP1 lysate binding, 635 nm fluorescence, higher = more signal
Sequence of Torsin-1A-interacting protein 1 (Homo sapiens) (Q5JTV8 whole entry, looked up): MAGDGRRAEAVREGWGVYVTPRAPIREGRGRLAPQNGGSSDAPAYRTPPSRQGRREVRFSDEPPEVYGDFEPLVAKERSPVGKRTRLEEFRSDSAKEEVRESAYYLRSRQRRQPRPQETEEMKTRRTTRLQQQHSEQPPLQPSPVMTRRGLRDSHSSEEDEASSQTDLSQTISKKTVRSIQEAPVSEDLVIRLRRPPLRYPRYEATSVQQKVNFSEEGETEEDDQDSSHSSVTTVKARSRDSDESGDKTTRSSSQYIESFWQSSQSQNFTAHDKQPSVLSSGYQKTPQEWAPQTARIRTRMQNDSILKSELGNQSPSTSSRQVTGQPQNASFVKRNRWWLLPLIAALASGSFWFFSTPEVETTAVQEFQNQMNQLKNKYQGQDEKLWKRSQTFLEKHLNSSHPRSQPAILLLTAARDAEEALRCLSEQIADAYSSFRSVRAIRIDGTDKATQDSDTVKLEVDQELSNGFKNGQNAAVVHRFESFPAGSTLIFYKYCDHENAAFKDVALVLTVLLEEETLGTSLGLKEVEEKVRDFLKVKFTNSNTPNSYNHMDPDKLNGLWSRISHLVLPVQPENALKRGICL

[10] = target: Alpha-bungarotoxin (Bungarus multicinctus) (UniProt P60615); experiment: alpha-bungarotoxin binders on microarray, profiling panel, artefact control for SMM control protein annotation, biochemical, small-molecule microarray, Alexa647 label, 635/667 nm fluorescence (AID 1117); details: alpha-BTX-A647 binding fluorescence, higher = more signal
Sequence of Alpha-bungarotoxin (Bungarus multicinctus) (P60615 whole entry, looked up): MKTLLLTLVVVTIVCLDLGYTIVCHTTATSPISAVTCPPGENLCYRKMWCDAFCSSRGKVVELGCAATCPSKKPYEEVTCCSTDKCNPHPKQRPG

Row | Compound | composite z-score [1] | z-score [2] | composite z-score [3] | composite z-score [4] | composite z-score [5] | composite z-score [6] | composite z-score [7] | composite z-score [8] | composite z-score [9] | composite z-score [10]
1 | COc1cccc([C@H]2Oc3ccc(OC)cc3C(=NO[C@@H]3O[C@H](COC(C)=O)[C@@H](OC(C)=O)[C@H](OC(C)=O)[C@H]3OC(C)=O)[C@@H]2O)c1 | 0.104 | -1.12 | 0.507 | -0.446 | -0.552 | 0.0206 | 0.137 | 0.124 | -0.178 | -0.275
2 | CCOC(=O)NN=C1C[C@@H](O)[C@@H](O)[C@@H]2[C@@H]3C(=O)N([C@@H](C)c4ccccc4)C(=O)[C@@H]3CC[C@@H]12 | 0.207 | 0.0672 | 0.937 | -0.762 | -2.03 | -0.191 | -0.476 | -0.12 | 1.41 | -0.778
3 | COc1ccc(O[C@@H]2[C@H](O)CO[C@H]2C=Cc2ccccc2)cc1 | -0.206 | 0.388 | -0.547 | -0.248 | -0.246 | -0.0685 | -0.283 | 0.0308 | -0.395 | -0.527
4 | O=C1[C@H]2[C@H]3[C@H](O)[C@H](O)CC(=NOCc4ccccc4)[C@H]3CC[C@H]2C(=O)N1Cc1ccc2c(c1)OCO2 | -0.249 | -0.188 | 0.621 | -0.208 | -0.444 | -0.091 | -0.0553 | -0.243 | 0.336 | 0.413
5 | CO[C@H](C1CCCCC1)[C@H](C)C=CCC(=O)OCCCc1ccccc1 | -0.743 | 0.714 | 0.291 | -0.376 | -0.937 | -0.0874 | -0.366 | -0.27 | 0.099 | -0.051
6 | C#CCCCON=C1C[C@@H](O)[C@@H](O)[C@@H]2[C@@H]3C(=O)N(Cc4ccccc4)C(=O)[C@@H]3CC[C@@H]12 | 0.0417 | 0.858 | 0.26 | -0.274 | -0.0051 | -0.0236 | -0.253 | -0.133 | -0.194 | -0.221
7 | CO[C@H]1COC(=O)[C@H](C)NC(=O)[C@@H](C)COC(=O)[C@H]2CCCN2C(=O)CC=C[C@H]1C | 0.13 | -0.328 | 0.663 | -0.538 | -1.38 | -0.144 | -0.24 | -0.28 | 0.109 | -0.0339
8 | CCOC(=O)[C@H](CC(C)C)NC(=O)CCC1CC(OC(=O)NCCc2ccc(F)cc2)CC2(CCCC(COC(=O)NCCc3ccccc3OC)O2)O1 (stereo not given in full) | 1.29 | -1.38 | 0.61 | 1.57 | 0.535 | -0.119 | 0.157 | -0.0787 | 0.793 | 0.493
9 | CCOC(=O)[C@H](CC(C)C)NC(=O)CCC1CC(OC(=O)NCc2ccc3c(c2)OCO3)CC2(CCCC(COC(=O)NCC(c3ccccc3)c3ccccc3)O2)O1 (stereo not given in full) | 0.506 | -0.0319 | 0.426 | -0.378 | -0.443 | -0.169 | -0.262 | -0.137 | 0.126 | 0.443
10 | O=c1n(Cc2cc3c(cc2Cl)OCO3)c(=O)n2n1CC[C@@H]1C(=NOC[C@@H](O)COCc3ccco3)[C@H]3O[C@H]3[C@@H](O)[C@@H]12 | 0.77 | -0.76 | 0.436 | -0.25 | -0.535 | -0.0556 | -0.0709 | -0.0544 | 0.469 | 0.423
11 | CCOC(=O)[C@H](Cc1ccccc1)NC(=O)OC1CC(CCC2CC(CC)=NO2)OC2(CCCC(COC(=O)NCCC(C)C)O2)C1 (stereo not given in full) | 0.836 | -1.39 | 0.0791 | 0.426 | 0.0002 | 0.0292 | -0.195 | 0.152 | 0.309 | 0.426
12 | CC(C)CON=C1C[C@@H](O)[C@@H](O)[C@@H]2[C@@H]3C(=O)N(C4CCCCC4)C(=O)[C@@H]3CC[C@H]12 | 1.2 | 0.0073 | 0.999 | 1.27 | -0.0361 | -0.0731 | -0.16 | 0.447 | 0.792 | 1.13
13 | COc1ccc(COC(=O)NN=C2C[C@@H](O)[C@@H](O)[C@@H]3[C@@H]4C(=O)N(c5ccc(F)cc5F)C(=O)[C@@H]4CC[C@H]23)cc1 | -0.246 | -0.107 | -0.551 | -0.252 | -0.318 | -0.169 | -0.0769 | -0.273 | -0.724 | 0.616
